Source: PubChem
RAM inhibit: blocks the yeast RAM network. S. cerevisiae dse1pr::URA3 reporter, 5-FOA growth OD615, 2 d; analog-sensitive cbk1-as2 kinase mutant strain. inhibition, % at 50 µM. 190,000 compounds, 1.8% hits. AID 868;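 active = inhibition above a set limit, 3 SD over mean compound inhibition, cut at about 8.4% in these data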;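 note: inhibition rescues growth on 5-FOA so higher OD means more RAM inhibition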
S1P4 antagonist: human S1P4 receptor antagonism | O95977 | S1P4-expressing cells, antagonist mode, reporter read-out | inhibition, % at 4.98 µM | 220,000 compounds, 0.26% hits; in the data active = inhibition above about 29%
Target sequence (O95977 whole entry, looked up): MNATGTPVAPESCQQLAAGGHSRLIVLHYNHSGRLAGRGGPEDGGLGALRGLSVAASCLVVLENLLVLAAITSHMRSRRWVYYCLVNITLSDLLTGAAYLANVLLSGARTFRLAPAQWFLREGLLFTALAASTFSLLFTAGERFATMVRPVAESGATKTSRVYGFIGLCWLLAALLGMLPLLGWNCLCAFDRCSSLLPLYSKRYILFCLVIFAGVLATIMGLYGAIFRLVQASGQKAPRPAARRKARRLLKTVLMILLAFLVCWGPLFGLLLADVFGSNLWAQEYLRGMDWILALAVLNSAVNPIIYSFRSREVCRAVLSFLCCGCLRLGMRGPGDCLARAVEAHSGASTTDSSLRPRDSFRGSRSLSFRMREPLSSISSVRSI
S1P4 agonist: agonists of human S1P4 receptor. S1P4-expressing cell line, agonist reporter assay. activation, % at 4.98 µM. 220,000 compounds, 0.35% hits. AID 1509; in the data active = activation above about 11%
ROMK mod: modulates human ROMK potassium channel activity; Tet-inducible ROMK, thallium flux fluorescence; actives lie on both sides; B-score at 10 µM; 130,000 compounds, 2% hits; AID 1918;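 active = signal ratio slope over the read window, or its plate-corrected B-score, at least 3 SD from the plate mean, either direction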;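 note: B-score of the F/F0 ratio slope over 7 to 12 s after thallium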
Target sequence (P48048 whole entry, looked up): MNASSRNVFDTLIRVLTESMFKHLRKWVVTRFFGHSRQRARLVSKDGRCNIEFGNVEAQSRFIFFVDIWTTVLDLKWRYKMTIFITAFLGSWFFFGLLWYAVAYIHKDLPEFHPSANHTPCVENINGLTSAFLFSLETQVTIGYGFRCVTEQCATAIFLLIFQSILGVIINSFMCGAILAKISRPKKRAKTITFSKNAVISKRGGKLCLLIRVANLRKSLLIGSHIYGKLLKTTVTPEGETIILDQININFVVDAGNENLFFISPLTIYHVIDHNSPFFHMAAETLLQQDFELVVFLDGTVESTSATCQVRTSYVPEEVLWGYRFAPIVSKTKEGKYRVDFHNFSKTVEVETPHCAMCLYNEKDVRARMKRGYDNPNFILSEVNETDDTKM
KCC2 mod: modulators of human KCC2 chloride dependent transport; Q9H2X9; KCC2 cells, thallium flux FluoZin-2 fluorescence; B-score of Tl+ flux slope (higher = more flux/activation; lower = inhibition) at 10 µM; 190,000 compounds, 2.2% hits; AID 1456;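 active = thallium flux slope and its plate-corrected score both differing from the plate sample mean at a set confidence after two filtering rounds, in either direction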;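 note: slope of fluorescence scaled to starting intensity during 10 to 20 s after thallium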
S1P3 antag: antagonists of human S1P3 receptor; Q99500; CHO S1P3 NFAT-BLA reporter, FRET fluorescence, antagonist mode; inhibition, % at 4.98 µM; 170,000 compounds, 0.27% hits; AID 485;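 active = inhibition above the plate cutoff, the mean inhibition of test wells on that plate plus 3 SD, cut at about 28% in these data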;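 note: cells challenged with S1P at its EC80 of 0.8 µM; blue over green emission ratio from cleaved BLA substrate after 4 h stimulation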
KCC2 sec1: confirmation of human KCC2 transport modulators. AID 1713. normalised thallium flux (F/F0 slope) at 10 µM. 3,700 compounds, 15% hits. HEK293-KCC2, thallium flux, FluoZin2 fluorescence; stronger effect = higher value. shares compounds with KCC2 mod;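 active = thallium flux slope above the same plate's solvent-only control mean plus 3 SD; inconclusive = the two replicate wells disagree; inactive = no significant difference from solvent-only control wells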
KCC2 bumet counter: thallium flux despite bumetanide block in KCC2 cells, secondary assay 3; normalized thallium flux at 10 µM; 3,700 compounds, 49% hits; HEK293-KCC2 + bumetanide/ouabain, thallium flux FluoZin2; stronger effect = higher value; AID 1714; shares compounds with KCC2 mod;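 active = thallium entry rate above the same plate's blocked-transporter control wells by more than 3 SD; inconclusive = the two repeat wells disagree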;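 note: raw slope of fluorescence over initial fluorescence between 10 and 20 s after thallium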
KCC2 sec2: confirmation of human KCC2 transport modulators; shares compounds with KCC2 mod; AID 1715; 3,700 compounds, 23% hits; HEK293-KCC2, thallium flux FluoZin2 fluorescence; actives lie on both sides; F/F0 rise rate, 10–20 s post-thallium; normalized thallium flux at 10 µM;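 active = thallium flux slope more than 3 SD above or below the plate's solvent-only control mean, mostly below; inconclusive = the two repeat wells disagreed; inactive = no significant shift from solvent-only controls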
HEK293 Tl flux: counter-screen for KCC2 modulators: effect in parental HEK293 cells | shares compounds with KCC2 mod | thallium flux FluoZin2, ouabain; baseline-ratio fluorescence slope, 10–20 s after thallium | thallium flux rate (normalised fluorescence) at 10 µM | 3,700 compounds, 46% hits | AID 1716;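 active = thallium flux rate significantly above the same plate's solvent-only control wells, beyond their mean plus 3 SD; inconclusive = the two replicate wells gave conflicting results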
KCC2 ouabain: confirmation of human KCC2 modulators with ouabain. shares compounds with KCC2 mod. HEK293-KCC2, thallium flux FluoZin2 fluorescence; bidirectional: low = inhibitor, high = activator. AID 1717. 3,700 compounds, 48% hits. raw Tl+ flux slope (below DMSO = inhibition, above = activation) at 10 µM;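 active = thallium flux slope beyond 3 SD from same-plate DMSO control mean in most replicates, usually higher, sometimes lower; inconclusive = repeat tests gave conflicting results; inactive = no significant difference from controls in most replicates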;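 note: slope of initial-normalized fluorescence between seconds 10 and 20 after thallium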
HEK293 Tl flux2: parental HEK flux effect, counter-screen 2; AID 1718; thallium flux slope at 10 µM; HEK293 parental, thallium flux FluoZin-2 fluorescence slope; 3,700 compounds, 33% hits; shares compounds with KCC2 mod;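 active = thallium flux slope above the same plate's solvent-control mean plus 3 SD in both duplicate wells; inconclusive = duplicate wells that disagreed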;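 note: run without ouabain in cells lacking the KCC2 cotransporter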
Each line names hits and unclear results; the compound was inactive in the other large screens (follow-up assays come after a bar, where shown). Shown are actives, neighbours in structure and some others; about 5.1% of the full set was active somewhere.

O=C1C(C2=NC(c3ccccn3)C3C(=O)N(c4ccccc4)C(=O)C23)=C(O)c2ccccc21 (stereo not given)	none (no result: RAM inhibit, ROMK mod, KCC2 mod)
C/C(Cc1nnn(-c2cc(C)on2)n1)=N\O	none (no result: RAM inhibit)
O=C(Cc1csc(Nc2nc(=S)[nH]c3ccccc23)n1)N1CCN(c2cccc(C(F)(F)F)c2)CC1	KCC2 mod 12 | KCC2 sec1 inactive | KCC2 bumet counter 0.014 | KCC2 sec2 inactive | HEK293 Tl flux 0.022 | KCC2 ouabain 0.027 | HEK293 Tl flux2 0.018
O=C(NC(=S)Nc1ccc(N2CCOCC2)cc1)c1cccs1	KCC2 mod 3.15 | KCC2 sec1 inactive | KCC2 bumet counter 0.0328 | KCC2 sec2 inactive | HEK293 Tl flux inconclusive | KCC2 ouabain inactive | HEK293 Tl flux2 inactive
O=[N+]([O-])c1ccc2[nH]c(O)c(N=NC(=S)NCC3CCCO3)c2c1 (stereo not given)	none
Nc1ccc(N=Nc2ccccc2)c(N)n1	none (no result: ROMK mod)
COc1ccc(NC(=O)N2CCCC(c3nc(-c4ccc(OC)cc4)no3)C2)cc1 (stereo not given)	none
O=C(c1ccco1)N(CC1CCCO1)c1nc(-c2ccccc2)cs1 (stereo not given)	none
O=C(NCCN1C(=O)C2C3C=CC(C3)C2C1=O)Nc1ccccc1O (stereo not given)	none (no result: ROMK mod) | KCC2 sec1 inactive | KCC2 bumet counter inconclusive | KCC2 sec2 inactive | HEK293 Tl flux inactive | KCC2 ouabain inactive | HEK293 Tl flux2 inactive
CN(C[C@H](c1ccccc1)N(C[C@H](Cc1ccccc1)N(CCc1ccccc1)N=O)N=O)N=O	none (no result: ROMK mod)
Cc1sc(NC(=S)NC(=O)c2ccco2)c(C#N)c1C	KCC2 mod 22 | KCC2 sec1 inactive | KCC2 bumet counter 0.022 | KCC2 sec2 inconclusive | HEK293 Tl flux 0.023 | KCC2 ouabain 0.03 | HEK293 Tl flux2 0.019
O=C(Nc1nc(-c2ccncc2)cs1)c1ccco1	none (no result: KCC2 mod) | KCC2 sec1 inactive | KCC2 bumet counter inactive | KCC2 sec2 inactive | HEK293 Tl flux inactive | KCC2 ouabain inactive | HEK293 Tl flux2 inactive
Fc1ccccc1COc1ccc2ccccc2c1CNc1nn[nH]n1	KCC2 mod -5.9 | KCC2 sec1 inactive | KCC2 bumet counter inactive | KCC2 sec2 0.02 | HEK293 Tl flux inconclusive | KCC2 ouabain 0.0087 | HEK293 Tl flux2 inconclusive
C/[N+]([O-])=C\c1coc2ccccc2c1=O	none (no result: S1P3 antag)
Cc1ccccc1Cn1c(-c2cncs2)nc2ccccc21	none (no result: ROMK mod)
O=C(CSc1nc2cc(Cl)ccc2s1)c1cc2ccccc2o1	RAM inhibit 9.4, KCC2 mod 4.47 (no result: S1P3 antag) | KCC2 sec1 0.0251 | KCC2 bumet counter 0.0551 | KCC2 sec2 inactive | HEK293 Tl flux 0.0307 | KCC2 ouabain 0.0476 | HEK293 Tl flux2 0.0173
O=C(N[C@@H](Cc1ccccc1)C(=O)NC1CCCCCC1)c1ccco1	none (no result: S1P3 antag)
CCOC(=O)CC(=O)CSc1n[nH]c(=O)[nH]c1=O	none (no result: RAM inhibit, ROMK mod)
Cc1cccc(N(CC(=O)NCc2ccc(F)cc2)C(=O)c2csnn2)c1C	none
CC(NC(=O)Cc1cccs1)c1ccc2c(c1)OCO2 (stereo not given)	KCC2 mod 1.7 (no result: ROMK mod) | KCC2 sec1 inactive | KCC2 bumet counter inactive | KCC2 sec2 inactive | HEK293 Tl flux inactive | KCC2 ouabain inactive | HEK293 Tl flux2 inactive
Cc1ccccc1-c1nc(CS(=O)(=O)CC(=O)NCc2ccccc2)c(C)o1	KCC2 mod -5.05 (no result: ROMK mod) | KCC2 sec1 inactive | KCC2 bumet counter inactive | KCC2 sec2 inconclusive | HEK293 Tl flux inactive | KCC2 ouabain inconclusive | HEK293 Tl flux2 inactive
Cc1cccc(NC(=S)NNC(=O)c2ccco2)c1	none (no result: ROMK mod, KCC2 mod, S1P3 antag)
CCOC(=O)C1(Cc2cccc(F)c2)CCN(Cc2cnn(CC)c2C)CC1	none (no result: ROMK mod)
O=C(N/N=C/c1ccccn1)c1cc(-c2ccc(Cl)cc2)nc2ccccc12	KCC2 mod 7.5 | KCC2 sec1 inconclusive | KCC2 bumet counter 0.042 | KCC2 sec2 inactive | HEK293 Tl flux 0.018 | KCC2 ouabain inactive | HEK293 Tl flux2 inconclusive
CCNC(=O)CN1C(=O)NC(Cc2ccccc2)(Cc2ccccc2)C1=O	none
O=C1OC(c2cccs2)=N/C1=C\c1ccc(-c2ccccc2Cl)o1	none (no result: ROMK mod, KCC2 mod, S1P3 antag) | KCC2 sec1 inactive | KCC2 bumet counter inactive | KCC2 sec2 inactive | HEK293 Tl flux 0.0049 | KCC2 ouabain inconclusive | HEK293 Tl flux2 inactive
CN1/C(=C\C(=S)NC(=O)c2cccc(Br)c2)C(C)(C)c2ccccc21	RAM inhibit 8.9, KCC2 mod 4.6 (no result: ROMK mod) | KCC2 sec1 inactive | KCC2 bumet counter 0.014 | KCC2 sec2 inactive | HEK293 Tl flux inconclusive | KCC2 ouabain inconclusive | HEK293 Tl flux2 inactive
CCOC(=O)C(=CNNc1ccccc1)C(=O)OCC	none (no result: RAM inhibit, ROMK mod)
CC(C)Oc1ccc(C(=O)NC2(C(F)(F)F)NC(=O)N(CCCc3ccccc3)C2=O)cc1 (stereo not given)	none
Cc1cc(C)c2nc(NC(=O)[C@@H](NC(=O)c3cccc(S(=O)(=O)N4CCOCC4)c3)C(C)C)sc2c1	none (no result: ROMK mod)
O=C(NC(=S)Nc1nc(-c2ccccc2)cs1)c1ccco1	KCC2 mod 16 | KCC2 sec1 inconclusive | KCC2 bumet counter 0.045 | KCC2 sec2 inactive | HEK293 Tl flux 0.02 | KCC2 ouabain 0.032 | HEK293 Tl flux2 0.012
S=C(N=Nc1ccccc1)NNc1ccccc1	KCC2 mod 22.6 (no result: ROMK mod) | KCC2 sec1 inactive | KCC2 bumet counter 0.0178 | KCC2 sec2 0.0392 | HEK293 Tl flux 0.0188 | KCC2 ouabain 0.0271 | HEK293 Tl flux2 0.024
Cc1ccc(S(=O)(=O)NC(=O)Nc2cc(C)ccc2F)cc1	KCC2 mod -11 (no result: ROMK mod) | KCC2 sec1 inactive | KCC2 bumet counter inconclusive | KCC2 sec2 inactive | HEK293 Tl flux inconclusive | KCC2 ouabain inactive | HEK293 Tl flux2 inactive
CN(Cc1nc(-c2cccs2)no1)CC1(N2CCOCC2)CCCCC1	none
Cc1nn(-c2ccccc2)c2sc(-c3n[nH]c(=S)o3)cc12	KCC2 mod 6.26 | KCC2 sec1 0.0145 | KCC2 bumet counter 0.0284 | KCC2 sec2 inactive | HEK293 Tl flux 0.0139 | KCC2 ouabain inconclusive | HEK293 Tl flux2 0.0129
CCN(CC)S(=O)(=O)c1cccc(NC(=O)C(=O)c2c(-c3ccccc3)cc3ccccn23)c1	RAM inhibit 9.9, KCC2 mod -2.9 (no result: S1P3 antag) | KCC2 sec1 inactive | KCC2 bumet counter inactive | KCC2 sec2 inactive | HEK293 Tl flux inactive | KCC2 ouabain inactive | HEK293 Tl flux2 inactive
